Among the data in PubChem BioAssay are composite z-score and z-score values, retold here.

Each structure is given as a SMILES string. Calls of active or inactive are those of the source.

Test [1] deals with Plasmodium falciparum Sir2 (PF13_0152, Sir2A). As to the kind of experiment: pfSir2 binders on small-molecule microarrays, primary screen, biochemical, small-molecule microarray, 635 nm fluorescence (AID 1098).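 Further: score merges spot fluorescence intensity with its signal-to-noise ratio.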 The note with it: small-molecule microarray binding, fluorescence 635 nm; higher = more signal.
The nature of test [2]: small-molecule microarray binders of probe aDKK1, primary screen, biochemical, biotinylated probe, 635/667 nm fluorescence (AID 1099).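 Further: score merges 667nm spot fluorescence with signal to noise across triplicate slides; reference of the scale not given here.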 Particulars: higher = more signal.
Test [3] in a line: small-molecule microarray binders of probe aCHRDL2, primary screen, biochemical, biotinylated probe, 635/667 nm fluorescence (AID 1100). The note with it: higher = more signal.
Test [4] in a line: splicing luciferase reporter signal modulators, primary screen, spliceosome inhibition project, cell-based, HEK293, splice +/- reporter (AID 1101).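 Further: HEK293 cells carrying a splicing-competent luciferase reporter gene; test concentration not given here.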 Particulars: luminescence, 24 h, higher = more signal, called active from +8 up or from −8 down.
Test [5] deals with Fibroblast growth factor 10 (Homo sapiens) (UniProt O15520). As to the kind of experiment: FGF10 binders on small-molecule microarrays, primary screen, biochemical, small-molecule microarray, 635 nm fluorescence (AID 1102). The note with it: FGF10 binding, fluorescence 635 nm, higher = more signal.
Test [6] has as its system glycogen synthase kinase-3 (GSK3A per assay name; protocol says GSK3B). As to the kind of experiment: GSK3 binders on small-molecule microarrays, primary screen, biochemical, small-molecule microarray, 635 nm fluorescence, GSK3A (AID 1103). Further: the record names both GSK3A and GSK3B. Particulars: small-molecule microarray binding, fluorescence 635 nm; higher = more signal.
The target in test [7] is Epidermal growth factor receptor (Homo sapiens) (UniProt P00533). The experiment in a line: EGFR binders on small-molecule microarrays, primary screen, biochemical, small-molecule microarray, 635 nm fluorescence (AID 1104).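 Further: score merges 667 nm emission intensity with spot signal to noise over triplicate slides.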 Particulars: EGFR binding, higher = more signal.
In test [8] the target is Follistatin-related protein 3 (Homo sapiens) (UniProt O95633). As to the kind of experiment: FSTL3 binders on small-molecule microarrays, primary screen, biochemical, small-molecule microarray, 635 nm fluorescence (AID 1105).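 Further: score merges emission near 667 nm and signal to noise per printed spot across three slides.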 The note with it: FSTL3 binding, higher = more signal.
The target of test [9] is Dickkopf-related protein 1 (Homo sapiens) (UniProt O94907). The experiment in a line: DKK1 binders on small-molecule microarrays, primary screen, biochemical, small-molecule microarray, 635 nm fluorescence scan (AID 1106).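 Further: score merges emission near 667 nm with signal to noise over three replicate slides.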 The note with it: DKK1 binding, higher = more signal.
For test [10], the system named is Inhibin beta A chain (activin A). As to the kind of experiment: INHBA (activin A) binders on microarrays, primary screen, biochemical, small-molecule microarray, 635 nm fluorescence scan (AID 1107).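 Further: mouse activin A protein probed at 4.33 µg/mL on printed slides; score merges bound-protein fluorescence near 667 nm with spot signal-to-noise.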 Particulars: small-molecule microarray binding, higher = more signal.

Sequence of Follistatin-related protein 3 (Homo sapiens) (O95633 whole entry, looked up): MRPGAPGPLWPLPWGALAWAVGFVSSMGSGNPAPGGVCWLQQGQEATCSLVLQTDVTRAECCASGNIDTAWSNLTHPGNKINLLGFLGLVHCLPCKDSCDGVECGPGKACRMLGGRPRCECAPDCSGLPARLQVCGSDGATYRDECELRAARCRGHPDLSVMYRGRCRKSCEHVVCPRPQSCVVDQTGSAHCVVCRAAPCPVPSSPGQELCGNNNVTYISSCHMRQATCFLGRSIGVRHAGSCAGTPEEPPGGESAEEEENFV
Sequence of Fibroblast growth factor 10 (Homo sapiens) (O15520 whole entry, looked up): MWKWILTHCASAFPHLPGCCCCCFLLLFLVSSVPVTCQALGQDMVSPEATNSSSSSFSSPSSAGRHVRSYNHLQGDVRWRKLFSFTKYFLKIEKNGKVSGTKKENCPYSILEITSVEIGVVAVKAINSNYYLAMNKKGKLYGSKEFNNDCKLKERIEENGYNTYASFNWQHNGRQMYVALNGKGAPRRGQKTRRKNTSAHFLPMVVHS
Sequence of Epidermal growth factor receptor (Homo sapiens) (P00533 whole entry, looked up): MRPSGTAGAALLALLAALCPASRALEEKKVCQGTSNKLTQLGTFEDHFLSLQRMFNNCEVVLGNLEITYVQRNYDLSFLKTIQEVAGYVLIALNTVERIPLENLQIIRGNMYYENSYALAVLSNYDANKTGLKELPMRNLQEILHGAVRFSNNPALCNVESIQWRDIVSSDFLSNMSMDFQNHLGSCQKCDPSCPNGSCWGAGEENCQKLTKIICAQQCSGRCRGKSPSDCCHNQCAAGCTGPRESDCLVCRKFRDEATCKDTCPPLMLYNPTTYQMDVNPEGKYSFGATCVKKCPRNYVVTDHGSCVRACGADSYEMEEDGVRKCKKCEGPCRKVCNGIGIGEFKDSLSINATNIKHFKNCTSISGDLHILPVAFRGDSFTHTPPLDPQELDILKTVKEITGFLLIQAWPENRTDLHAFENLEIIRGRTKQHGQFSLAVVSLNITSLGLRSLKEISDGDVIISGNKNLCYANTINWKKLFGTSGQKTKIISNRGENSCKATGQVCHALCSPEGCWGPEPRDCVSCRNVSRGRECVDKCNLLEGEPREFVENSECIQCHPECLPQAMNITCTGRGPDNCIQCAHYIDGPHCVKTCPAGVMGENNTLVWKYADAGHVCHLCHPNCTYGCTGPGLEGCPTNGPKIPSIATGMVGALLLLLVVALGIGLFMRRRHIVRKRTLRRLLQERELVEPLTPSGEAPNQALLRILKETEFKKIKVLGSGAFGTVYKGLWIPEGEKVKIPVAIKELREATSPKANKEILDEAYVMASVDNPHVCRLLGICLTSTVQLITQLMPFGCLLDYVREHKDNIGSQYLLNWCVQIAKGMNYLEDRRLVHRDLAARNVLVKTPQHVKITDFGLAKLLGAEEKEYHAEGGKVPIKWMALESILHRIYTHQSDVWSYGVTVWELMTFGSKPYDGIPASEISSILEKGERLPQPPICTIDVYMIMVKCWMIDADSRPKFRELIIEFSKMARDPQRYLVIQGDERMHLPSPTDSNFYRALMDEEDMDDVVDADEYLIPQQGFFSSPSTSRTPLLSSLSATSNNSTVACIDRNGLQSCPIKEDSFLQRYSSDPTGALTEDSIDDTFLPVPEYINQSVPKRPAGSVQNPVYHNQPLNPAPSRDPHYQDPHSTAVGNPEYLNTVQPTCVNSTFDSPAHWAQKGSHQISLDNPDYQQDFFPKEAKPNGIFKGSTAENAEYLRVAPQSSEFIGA
Sequence of Dickkopf-related protein 1 (Homo sapiens) (O94907 whole entry, looked up): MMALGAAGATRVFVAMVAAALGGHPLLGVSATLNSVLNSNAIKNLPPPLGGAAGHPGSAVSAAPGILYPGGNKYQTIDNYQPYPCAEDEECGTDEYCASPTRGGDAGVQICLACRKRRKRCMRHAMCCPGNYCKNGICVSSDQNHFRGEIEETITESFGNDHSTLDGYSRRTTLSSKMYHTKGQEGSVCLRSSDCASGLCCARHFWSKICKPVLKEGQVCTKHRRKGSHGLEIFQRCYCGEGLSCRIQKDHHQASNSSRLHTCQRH

Regarding `CCOC(=O)C[C@H]1[C@H](OC(=O)c2ccc(-c3ccccc3)cc2)[C@@H](NC(=O)Cc2ccc(OC)cc2)c2cc(OCCCO)ccc2N1C(=O)c1ccccc1`, the composite z-score was -0.168 in [1]; 0.18 in [2]; 0.294 in [3]; 0.219 in test [5]; -0.454 in test [6]; -0.165 in test [7]. In addition, the composite z-score in [8] is -0.0876; in test [9], -0.384; in test [10], 0.407. In addition, the z-score in test [4] was 0.122 (inactive).
For the molecule `O=C1O[C@H](c2ccccc2)[C@H](c2ccccc2)N2[C@H]1[C@@H](C(=O)N1CCCCCCC1)[C@]1(C(=O)Nc3ccc(C#CCCO)cc31)[C@H]2c1ccccc1OCCO`, the composite z-score turned out to be 2.26 in test [1]; 3.11 in test [2]; 1.53 in [3]; 1.76 in [5]; 1.5 in test [6]; 2 in test [7]. In addition, the composite z-score in [8] is 1.79; in [9], 2.76; in test [10] it was 1.84. In addition, the z-score in test [4] was -0.207 (inactive).
`C=CCN1C(=O)[C@]2(O[C@H](CCn3cc([C@H](O)c4ccccc4)nn3)[C@@H]([Si](C)(C)c3ccc(OC)cc3)[C@@H]2C)c2ccccc21`: the composite z-score in test [1] was 0.474; in test [2], -0.291; in test [3], 0.414; in test [5], -0.364; in [6], -0.781; in [7] it was -1.25. Also, the values for the composite z-score in test [8], in test [9] and in test [10] were -0.581, -0.651 and 0.162, respectively. Besides, the z-score in [4] was 3.39 (inactive).
For the molecule `COC(=O)[C@@]1(Cc2ccc(OC)cc2)[C@H]2c3cc(C(=O)N4CCCC4)n(CCN4CNCC4=O)c3C[C@H]2CN1C(=O)c1ccccc1`, the composite z-score in test [1] is 1.8; in [2], 2.4; in [3] it was 1.41; in test [5], 1.03; in [6], -0.16; in test [7] it was 0.656. Also, the composite z-score in test [8] is -0.711; in [9], -0.462; in test [10], 0.949. In test [4], the z-score was 0.908 (inactive).
Turning to `CN(C)CCCCCCNC(=O)[C@H]1C[C@H]2C(=O)N[C@@H](CCCCN)C(=O)N2[C@H]1c1cccc(OCCO)c1`, the composite z-score turned out to be 1.99 in test [1]; 3.01 in test [2]; 1.72 in test [3]; 1.43 in [5]; 1.48 in [6]; 1.63 in [7]. In addition, the composite z-score in test [8] was 1.65; in test [9], 2.49; in test [10] it was 1.43. In [4], the z-score was -0.361 (inactive).
On to `CCCCCN1CC=CC23O[C@@H]4C=CCCOC(=O)C4[C@H]2C(=O)N(CCCCCO)[C@@H]3C1=O` (stereo not given in full), for which the composite z-score is -0.158 in test [1]; -0.287 in test [2]; 0.249 in [3]; -0.8 in test [5]; -0.299 in [6]; -1.16 in test [7]. Further, the figures for the composite z-score in [8], in [9] and in [10] were -1.15, -0.503 and 0.516, respectively. Besides, the z-score in test [4] was -0.978 (inactive).
In the case of `C=CCC(OC(C)=O)[C@@H]1[C@@H](N(Cc2ccc(-c3cccc(C(F)(F)F)c3)o2)C(=O)c2ccc(C)cc2)c2cc(OCCCO)ccc2N1C(=O)Cc1ccc2ccccc2c1` (stereo not given in full), the composite z-score in test [1] is -0.291; in test [2], -0.183; in test [3], 0.314; in test [5], -0.0662; in test [6], -1.46; in test [7], -0.206. For the same molecule, the composite z-score in test [8] was -0.458; in test [9], -0.214; in test [10] it was 1.14. In test [4], the z-score is -0.337 (inactive).
Consider `Cc1ccc(S[C@]2(C(=O)O)CC(=O)N(C(C)C)[C@@H]2c2ccc(CO)cc2I)cc1`, for which the composite z-score in test [1] was 1.33; in [2], 0.831; in test [3], 1.18; in test [5] it was 0.0877; in test [6], 0.511; in test [7] it was -0.645. Also, the results for the composite z-score in [8], in test [9] and in test [10] were 0.315, -0.27 and 1.33, respectively. Besides, the z-score in [4] is -2.55 (inactive).
Regarding `CCCC[C@@H]1C[C@H]1[C@@H](NC(=O)C(C)(C)C)c1ccc(C(F)(F)F)cc1`, the composite z-score in test [1] is -0.0923; in test [2] it was 0.767; in test [3], 1.44; in [5], -1.23; in test [6] it was -0.266; in [7] it was -1.76. The composite z-score was -1.63 in test [8], -1.61 in [9] and 0.328 in [10]. For the same molecule, in test [4], the z-score is -2.95 (inactive).
For `COC(=O)[C@H](Cc1ccccc1)N1CC2=C[C@@H](C3CC3)n3c(=O)n(C)c(=O)n3[C@H]2[C@@H]1[C@@H](O)Cc1ccccc1`, the composite z-score in test [1] was 0.711; in test [2] it was -0.412; in test [3], -0.5; in test [5] it was 0.617; in [6], 0.658; in test [7], 0.217. The composite z-score in test [8] is 0.868; in [9], 0.312; in [10] it was 0.289. For the same molecule, the z-score in [4] is -0.515 (inactive).
As for `NC(=O)NCC#Cc1ccc2c(c1)[C@]1(C(=O)N2)[C@H](c2ccccc2OCCO)N2[C@H](c3ccccc3)[C@H](c3ccccc3)OC(=O)[C@H]2[C@@H]1C(=O)Nc1nc2ccccc2s1`, the composite z-score in test [1] was 0.134; in [2], -0.0335; in test [3] it was 0.483; in [5] it was 0.271; in test [6] it was -0.175; in test [7] it was -0.209. For the same molecule, the composite z-score was 0.429 in test [8], 0.0336 in [9] and 0.52 in test [10]. Besides, the z-score in test [4] was 0.663 (inactive).
Turning to `CCc1cccc(NC(=O)O[C@H]2[C@H](OC(=O)Nc3ccccc3-c3ccccc3)[C@@H](OC(=O)Nc3ccccc3-c3ccccc3)[C@@H](OC)O[C@@H]2CO)c1`, the composite z-score in test [1] worked out at 1.29; in test [2] it was 0.481; in test [3], 0.648; in [5] it was 1.13; in test [6], 0.954; in test [7], 0.0707. Also, the composite z-score in test [8] was 1.38; in [9], -0.0897; in [10], 0.465. Besides, in test [4], the z-score was -2.55 (inactive).
